PubChem BioAssay
The source made the active and inactive calls.

How the values were obtained:
[1] = optical density shifts of acrAB sulA E. coli – strain DRC41, OD650, 48 h, E. coli filamentation inducer project, primary screen (AID 1152); conditions: higher = more signal, called active from +8 up or from −8 down;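 further: E. coli MC1000 strain DRC41 lacking acrAB efflux pump and sulA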
[2] = probe aLefty1 binding on compound microarray – biochemical, small-molecule microarray, 635/667 nm fluorescence, primary screen (AID 1153); conditions: higher = more signal;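 further: score merges spot fluorescence with signal-to-noise ratio from the scanned slide images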
[3] = plasmodial surface anion channel blockers, osmotic lysis – cell-based, P. falciparum Indochina, OD700, 1 h, primary screen (AID 1154); conditions: P. falciparum Indochina infected RBC osmotic lysis, higher = more signal, called active from +8 up or from −8 down
[4] = plasmodial surface anion channel blockers, osmotic lysis – cell-based, P. falciparum Indochina, OD700, 2 h, primary screen (AID 1155);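 further: lysis reports solute entry through the parasite surface anion channel PSAC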; conditions: P. falciparum Indochina infected erythrocytes, higher = more signal, called active from +8 up or from −8 down
[5] = changes in parasitized red cell lysis, either direction – P. falciparum Indochina, OD700, 3 h, PSAC antagonist project, primary screen (AID 1156); conditions: P. falciparum-infected erythrocytes, osmotic lysis, higher = more signal, called active from +8 up or from −8 down
[6] = plasmodial surface anion channel blockers, osmotic lysis – cell-based, P. falciparum Indochina, OD700, 18 h, primary screen (AID 1157); conditions: P. falciparum Indochina infected erythrocytes, osmotic lysis OD700, 18 h; higher = more signal, called active from +8 up or from −8 down
[7] = S6 kinase pathway phospho-S6 level changes – cell-based, A549, cytoblot, luminescence, serum-stimulated, primary screen (AID 1158); conditions: 5 h, higher = more signal;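 further: serum-stimulated A549 lung adenocarcinoma cells; signal is phosphorylated S6 detected by cytoblot immunostaining with HRP secondary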
[8] = biological target: NADPH oxidase 2 (Homo sapiens) (UniProt P04839); assay: compounds shifting NOX2 Amplex Red fluorescence – cell-based, HEK293-NOX2, PMA-stimulated, NOX inhibitor project, primary screen (AID 1159); conditions: 45 min, higher = more signal, called active from +8 up or from −8 down; further: test concentration not given here
[9] = biological target: NADPH oxidase 4 (Homo sapiens) (UniProt Q9NPH5); assay: compounds shifting NOX4 Amplex Red fluorescence – cell-based, HEK293-NOX4, tetracycline-induced, NOX inhibitor project, primary screen (AID 1160); conditions: HEK293-NOX4, Amplex Red H2O2 fluorescence, 45 min; higher = more signal, called active from +8 up or from −8 down
[10] = biological target: NADPH oxidase 5 (Homo sapiens) (UniProt Q96PH1); assay: compounds shifting NOX5 Amplex Red fluorescence – cell-based, HEK293-NOX5, NOX inhibitor project, primary screen (AID 1161); conditions: HEK293-NOX5, ionomycin, 45 min, higher = more signal
[11] = compound effects on lung adenocarcinoma cell viability – A549, calcein-AM fluorescence, 48 h, basal, profiling panel (AID 1162); conditions: higher = more signal; further: test concentration not given here
[12] = compound effects on differentiated 3T3-L1 adipocyte viability – cell-based, 3T3-L1 adipocytes, calcein-AM fluorescence, 48 h, basal, profiling panel (AID 1163); conditions: 3T3-L1 adipocytes viability, higher = more signal; further: test concentration not given here
[13] = compound effects on hepatocellular carcinoma cell viability – HepG2, calcein-AM fluorescence, 48 h, basal, profiling panel (AID 1164); conditions: higher = more signal; further: test concentration not given here
[14] = compound effects on multiple myeloma cell viability – MM1S, calcein-AM fluorescence, 48 h, basal, profiling panel (AID 1165); conditions: higher = more signal; further: test concentration not given here
[15] = calcein-AM signal in unstimulated myeloma cells – cell-based, calcein-AM fluorescence, 48 h, PK04 Diversity Set, profiling panel (AID 1166); conditions: RPMI8226 myeloma viability, higher = more signal;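 further: cells grown under basal conditions without added stimulus; test concentration not given here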
[16] = JC-1 mitochondrial signal, unstimulated HepG2 cells – cell-based, JC-1 fluorescence, 24 h, 100 nL compound, profiling panel (AID 1167); conditions: HepG2 mitochondrial potential, higher = more signal; further: test concentration not given here
[17] = JC-1 mitochondrial signal, unstimulated adipocytes – cell-based, JC-1 fluorescence, 3T3-L1 adipocytes, 24 h, 100 nL compound, profiling panel (AID 1168); conditions: JC-1 mitochondrial fluorescence, higher = more signal, called active from +8 up or from −8 down; further: test concentration not given here
[18] = JC-1 mitochondrial signal, unstimulated myeloma cells – cell-based, JC-1 fluorescence, RPMI8226, 24 h, 100 nL compound, profiling panel (AID 1169); conditions: JC-1 mitochondrial potential fluorescence, higher = more signal; further: test concentration not given here
[19] = JC-1 mitochondrial signal, unstimulated MM1S myeloma – cell-based, JC-1 fluorescence, 24 h, 100 nL compound, profiling panel (AID 1170); conditions: MM1S mitochondrial potential, higher = more signal; further: test concentration not given here
[20] = resazurin metabolic signal in A549 cells – cell-based, resazurin fluorescence, 24 h, PK04 Diversity Set, profiling panel (AID 1171); conditions: A549 viability, higher = more signal, called active from +8 up or from −8 down; further: test concentration not given here

Chain of NADPH oxidase 4 (Homo sapiens) (Q9NPH5 whole entry, looked up): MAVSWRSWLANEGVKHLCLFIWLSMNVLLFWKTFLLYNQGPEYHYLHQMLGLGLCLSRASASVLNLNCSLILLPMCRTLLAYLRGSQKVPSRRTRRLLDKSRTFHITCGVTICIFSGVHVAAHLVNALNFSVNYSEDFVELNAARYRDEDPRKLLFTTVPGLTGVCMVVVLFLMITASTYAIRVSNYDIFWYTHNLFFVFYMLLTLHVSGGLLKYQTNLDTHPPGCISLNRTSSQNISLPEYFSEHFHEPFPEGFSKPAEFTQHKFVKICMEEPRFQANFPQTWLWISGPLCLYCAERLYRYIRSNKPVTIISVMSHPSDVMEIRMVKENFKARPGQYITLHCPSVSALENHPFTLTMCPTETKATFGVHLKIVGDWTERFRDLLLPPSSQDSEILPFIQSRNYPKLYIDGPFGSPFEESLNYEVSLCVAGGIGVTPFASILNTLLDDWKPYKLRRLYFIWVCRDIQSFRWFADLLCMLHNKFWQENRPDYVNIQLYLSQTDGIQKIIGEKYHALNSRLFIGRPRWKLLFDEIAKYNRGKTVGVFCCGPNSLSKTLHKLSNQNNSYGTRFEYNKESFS
Chain of NADPH oxidase 2 (Homo sapiens) (P04839 whole entry, looked up): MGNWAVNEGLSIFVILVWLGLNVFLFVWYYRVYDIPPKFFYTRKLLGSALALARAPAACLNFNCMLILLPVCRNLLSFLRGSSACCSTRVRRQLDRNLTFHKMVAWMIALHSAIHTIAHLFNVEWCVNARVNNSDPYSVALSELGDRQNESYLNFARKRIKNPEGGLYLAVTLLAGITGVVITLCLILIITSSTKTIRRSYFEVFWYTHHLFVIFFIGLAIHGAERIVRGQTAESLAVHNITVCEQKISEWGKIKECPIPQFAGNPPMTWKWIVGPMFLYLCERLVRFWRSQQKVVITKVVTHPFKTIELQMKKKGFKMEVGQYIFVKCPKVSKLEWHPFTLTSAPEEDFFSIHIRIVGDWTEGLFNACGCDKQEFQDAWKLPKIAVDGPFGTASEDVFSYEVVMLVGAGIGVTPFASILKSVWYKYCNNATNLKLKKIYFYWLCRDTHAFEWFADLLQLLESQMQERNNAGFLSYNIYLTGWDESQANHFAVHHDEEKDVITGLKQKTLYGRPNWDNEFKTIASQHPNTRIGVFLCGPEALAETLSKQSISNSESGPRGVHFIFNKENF
Chain of NADPH oxidase 5 (Homo sapiens) (Q96PH1 whole entry, looked up): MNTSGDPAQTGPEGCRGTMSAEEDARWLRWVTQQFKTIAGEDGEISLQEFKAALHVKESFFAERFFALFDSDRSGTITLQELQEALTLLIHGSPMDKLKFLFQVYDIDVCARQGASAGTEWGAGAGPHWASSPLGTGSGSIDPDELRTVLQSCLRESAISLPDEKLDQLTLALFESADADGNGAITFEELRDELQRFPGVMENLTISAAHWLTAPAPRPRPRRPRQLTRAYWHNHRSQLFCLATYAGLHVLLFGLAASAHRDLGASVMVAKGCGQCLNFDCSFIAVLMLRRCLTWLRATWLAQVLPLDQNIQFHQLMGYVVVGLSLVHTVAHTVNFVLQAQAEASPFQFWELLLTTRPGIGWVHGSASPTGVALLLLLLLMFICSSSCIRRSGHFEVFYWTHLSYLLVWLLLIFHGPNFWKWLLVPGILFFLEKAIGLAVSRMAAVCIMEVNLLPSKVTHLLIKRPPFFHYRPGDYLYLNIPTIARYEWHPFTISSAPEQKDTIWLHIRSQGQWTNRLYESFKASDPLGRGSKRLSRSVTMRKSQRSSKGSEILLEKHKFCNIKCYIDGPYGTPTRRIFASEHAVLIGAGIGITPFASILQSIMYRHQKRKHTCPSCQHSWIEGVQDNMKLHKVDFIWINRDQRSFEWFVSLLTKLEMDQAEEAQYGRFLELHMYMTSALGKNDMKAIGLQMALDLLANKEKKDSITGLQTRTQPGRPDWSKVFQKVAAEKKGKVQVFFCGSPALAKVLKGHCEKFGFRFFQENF

Row | Structure (SMILES) | z-score [1] | composite z-score [2] | z-score [3] | z-score [4] | z-score [5] | z-score [6] | z-score [7] | z-score [8] | z-score [9] | z-score [10] | z-score [11] | z-score [12] | z-score [13] | z-score [14] | z-score [15] | z-score [16] | z-score [17] | z-score [18] | z-score [19] | z-score [20]
1 | CC(C)CCC[C@@H](C)[C@H]1CC[C@@]2(C)C3=C(CC[C@]12C)[C@@]1(C)CC[C@H](OC(=O)c2ccc(C(F)(F)F)nc2)C(C)(C)C1CC3 (stereo not given in full) | 3.47 (inactive) | -0.155 | -1.05 (inactive) | -0.693 (inactive) | 0.103 (inactive) | -2.61 (inactive) | 2.5 | -0.971 (inactive) | 0.129 (inactive) | 0.933 | 0.351 | 0.806 | 0.717 | 0.18 | 0.79 | 0.726 | -0.215 (inactive) | 0.483 | -0.263 | -0.0879 (inactive)
2 | COCCOC(=O)N1C(=O)[C@@]2(c3cc(C#CCCO)ccc31)[C@H](c1ccc(O)cc1)N1[C@H](c3ccccc3)[C@H](c3ccccc3)OC(=O)[C@H]1[C@@H]2C(=O)N1CCN(c2ncccn2)CC1 | 0.209 (inactive) | 1.97 | 1.65 (inactive) | 0.0986 (inactive) | 0.599 (inactive) | 0.235 (inactive) | 0.078 | 1.11 (inactive) | 0.682 (inactive) | 1.85 | -0.858 | -0.721 | -0.753 | -0.0852 | 0.248 | 0.0243 | -1.45 (inactive) | -0.139 | -0.611 | 0.838 (inactive)
3 | COc1ccc(C(O)C2C=CC3C(=O)N(C)C(=O)C3N2NC(=O)OC(C)(C)C)c2ccccc12 (stereo not given) | -1.17 (inactive) | 0.445 | 1.9 (inactive) | 1.09 (inactive) | 0.0084 (inactive) | 1.2 (inactive) | -1.16 | -0.674 (inactive) | -1.92 (inactive) | 0.384 | -0.844 | -0.769 | -1.99 | 0.18 | -0.463 | -2.62 | 0.549 (inactive) | 0.674 | 0.932 | 1.94 (inactive)
4 | COCCCNC(=O)[C@@]1(Cc2ccccc2)N=C(c2ccc(OCCCO)cc2)O[C@H]1c1ccccc1CN=[N+]=[N-] | 0.576 (inactive) | 0.272 | 14.3 (active) | 1.83 (inactive) | 1.75 (inactive) | 0.94 (inactive) | -0.443 | -4.56 (inactive) | -0.271 (inactive) | -0.67 | 0.925 | -0.703 | 0.941 | -0.0943 | -1.75 | 1.31 | 0.571 (inactive) | -1.26 | -0.918 | -0.484 (inactive)
5 | C[N+](C)(C)CCCCCCNC(=O)[C@H]1C[C@H]2C(=O)N[C@@H](Cc3ccccc3)C(=O)N2[C@H]1c1cccc(OCCO)c1 | 0.123 (inactive) | 0.222 | 10.3 (active) | 1.48 (inactive) | -1.42 (inactive) | 0.719 (inactive) | -0.62 | 1.78 (inactive) | 0.576 (inactive) | 1.13 | -0.344 | -1.04 | -0.695 | 0.245 | 0.517 | -1.25 | -0.371 (inactive) | -0.186 | -0.545 | 0.568 (inactive)
6 | COCCOC(=O)N1C(=O)[C@@]2(c3cc(C#Cc4ccc(OC)cc4)ccc31)[C@H](c1ccc(O)cc1)N1[C@H](c3ccccc3)[C@H](c3ccccc3)OC(=O)[C@H]1[C@@H]2C(=O)Nc1nc2ccccc2s1 | -1.12 (inactive) | 0.269 | 1.41 (inactive) | 0.616 (inactive) | -1.14 (inactive) | 1.01 (inactive) | 0.263 | 1.95 (inactive) | 0.183 (inactive) | -0.164 | -0.738 | 0.967 | 0.0165 | -1.55 | -1.6 | -2.51 | -0.0239 (inactive) | -0.71 | -1.34 | -0.838 (inactive)
7 | CC(C)CN1C(=O)[C@@]2(c3ccc([N+](=O)[O-])cc3)CC(=O)N(C3CCCCC3)[C@@H]2c2ccc(CO)cc21 | 0.511 (inactive) | -0.191 | 0.531 (inactive) | 0.437 (inactive) | 0.0909 (inactive) | 0.523 (inactive) | -0.277 | -0.717 (inactive) | -0.778 (inactive) | -0.209 | -0.651 | 0.16 | -0.403 | 0.246 | 0.0529 | 0.0665 | -0.339 (inactive) | 0.603 | -0.214 | -0.881 (inactive)
8 | O=C1O[C@H](c2ccccc2)[C@H](c2ccccc2)N2[C@H]1[C@@H](C(=O)NC[C@H](O)c1ccccc1)[C@]1(C(=O)Nc3ccccc31)[C@H]2c1ccc(O)cc1 | 0.281 (inactive) | 0.0191 | 2.49 (inactive) | 1.29 (inactive) | -0.214 (inactive) | 1.29 (inactive) | -0.482 | -0.0983 (inactive) | -0.705 (inactive) | 0.152 | -0.184 | 0.279 | -0.454 | -2.03 | -3.84 | -3.2 | -0.104 (inactive) | -0.933 | -1.03 | -0.377 (inactive)
9 | C=CC[C@@]1(C(=O)N2CCCCC2)N=C(c2ccc(OCCCO)cc2)O[C@@H]1c1ccccc1CN=[N+]=[N-] | 0.279 (inactive) | 0.393 | 26 (active) | 16 (active) | 2.79 (inactive) | 1.04 (inactive) | 1.32 | -0.935 (inactive) | 1.43 (inactive) | 1.05 | -0.933 | 0.952 | 0.192 | -1.09 | -3.66 | 1.47 | -0.307 (inactive) | -1.01 | -0.18 | -1.5 (inactive)
